# Most compounds without a hit are left out; they make up all but 0.83% or so of the library.
# COUP-TFII inh = NR2F2 (human) inhibition, primary screen. P24468. HEK293T NGFI-A luciferase reporter, luminescence. inhibition, % at 8.6 µM. hit rate 0.7% among 370,000. AID 686940;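 active = inhibition above a per-plate cutoff, mean inhibition of test wells between control levels plus 3 SD, cut at about 38% in these data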;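 also: cells cotransfected with COUP-TFII expression vector driving the NGFI-A reporter; 0% = median of COUP-TF2 test wells and 100% = reporter-only cells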
# Target sequence (P24468 whole entry, looked up): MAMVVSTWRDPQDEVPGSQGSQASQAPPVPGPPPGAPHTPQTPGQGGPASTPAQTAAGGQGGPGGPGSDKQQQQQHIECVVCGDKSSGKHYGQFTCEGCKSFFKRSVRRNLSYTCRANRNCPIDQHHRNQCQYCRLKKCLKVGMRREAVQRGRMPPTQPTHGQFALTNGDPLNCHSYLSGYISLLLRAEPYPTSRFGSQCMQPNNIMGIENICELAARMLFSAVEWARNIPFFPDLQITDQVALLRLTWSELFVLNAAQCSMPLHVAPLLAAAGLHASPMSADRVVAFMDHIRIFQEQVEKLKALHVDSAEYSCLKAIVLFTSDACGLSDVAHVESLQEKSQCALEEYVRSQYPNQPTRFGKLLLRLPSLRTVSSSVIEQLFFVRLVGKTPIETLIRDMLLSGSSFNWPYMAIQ
# NCOA2 inhibitor = inhibits human steroid receptor coactivator 2; Q15596; HEK293 GAL4-SRC2 luciferase reporter, luminescence; hit rate 0.17% among 370,000; inhibition, % at 9 µM;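 active = inhibition above the mean inhibition of all tested compounds plus 3 SD, set per campaign, cut at about 52% in these data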;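 also: 0% = DMSO treated cells and 100% = cells given Gossypol at 36 µM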
# SRC3 inh = inhibitors of human steroid receptor coactivator 3 (SRC3); inhibition, % at 3.6 µM; hit rate 0.17% among 360,000; HEK293 GAL4-SRC3 luciferase reporter, luminescence; AID 588352; Q9Y6Q9;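 active = inhibition above a per-campaign cutoff, the mean of all compounds plus 3 SD, cut at about 60% in these data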;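 also: 0% = DMSO-treated cells and 100% = gossypol-treated cells at 36 µM; higher means less SRC3-driven luciferase light from the GAL4 reporter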
# NR5A2 inv ag = suppresses constitutive activity of human LRH-1. O00482. HEK293T StAR-luciferase reporter, LRH-1 transfected, 24 h. inhibition, % at 3.6 µM. hit rate 0.13% among 360,000;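 active = inhibition above the mean inhibition of all tested compounds plus 3 SD, cut at about 73% in these data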;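 also: 0% = DMSO wells and 100% = reporter-only cells lacking LRH-1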
# NCOA1 inh = inhibits human SRC1 coactivator; HEK293 GAL4-SRC1 luciferase reporter, luminescence; Q15788; inhibition, % at 3.6 µM; hit rate 0.12% among 360,000;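 active = inhibition above the campaign mean plus 3 SD, with each screening campaign given its own cutoff, cut at about 60% in these data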;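 also: 0% = DMSO treated cells and 100% = gossypol at 36 µM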
# Gal4-VP16 ctr = VP16 inhibition counter-screen for COUP-TFII. shares compounds with COUP-TFII inh. HEK293 Gal4-VP16 luciferase reporter, luminescence. inhibition, % at 8.5 µM. hit rate 25% among 2,500; in the data active = inhibition above about 13%
# COUP-TFII conf = COUP-TFII (NR2F2) inhibition, confirmation assay; shares compounds with COUP-TFII inh; HEK293 NGFI-A luciferase reporter, luminescence; inhibition, % at 8.5 µM; hit rate 45% among 2,500;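 active = mean inhibition over three repeats above a set limit taken from the earlier primary screen, cut at about 38% in these data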;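 also: 100% = cells given the luciferase reporter alone without the COUP-TF2 vector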
# Numbers without * were called inactive; . = no result shown.
SMILES,COUP-TFII inh,NCOA2 inhibitor,SRC3 inh,NR5A2 inv ag,NCOA1 inh,Gal4-VP16 ctr,COUP-TFII conf
COCCn1c(C)cc(C(=O)COC(=O)c2cccc(O)c2)c1C,72*,52,60,-19,54,64*,87*
CCOc1cc(CNCc2ccncc2)cc(Br)c1OCc1ccccc1F,38*,13,10,30,0,11,34
CN(C)c1ccc(C=c2c3ccccc3n3c2c2c([n+]3C)CCCC2)cc1,88*,-18,79*,94*,69*,28*,82*
Cc1cc(C)nc(/N=C(\N)Nc2ccc(OCCC(C)C)cc2)n1,58*,12,41,26,22,18*,38*
Cc1cc(C(=O)CSc2nnc(-c3cccc(F)c3)n2N)c(C)n1Cc1ccc2c(c1)OCO2,44*,8,22,41,7,-3,28
C[C@H](O)[C@@H]1C(=O)N2CCc3c([nH]c4cccc(-c5ccccc5)c34)[C@@H]2C[C@@H]1N(C)C(=O)OCc1ccccc1,8,-9,.,.,.,.,.
CCCCNC(=O)C1(C)CCN1C(=O)c1ccc2c(c1)C(C)(C)CCC2(C)C (stereo unspecified),20,28,3,16,1,.,.
CC(Oc1ccc(Br)cc1)C(=O)Nc1ccncc1 (stereo unspecified),30,23,12,11,10,.,.
CCN(CC)c1ccc(C(=O)NNC(=O)CCNC(=O)c2ccccc2)cc1,-5,10,-28,-12,-10,.,.
O=[N+]([O-])c1ccc(CN2CCN(c3ccc([N+](=O)[O-])cc3)CC2)cc1,40*,13,11,21,5,4,20
Cc1cc(C)c(O)c(C(=O)CC2CC(=O)NC(=O)C2)c1,75*,31,.,.,.,-16,51*
COc1cccc2c1C(=O)C=C(C)C2=O,3,-9,9,21,-1,.,.
Cc1cc(C)n(-c2ccc(C(=O)Nc3ccc(S(=O)(=O)NCc4ccco4)cc3)cc2)n1,75*,12,12,25,33,24*,71*
CCn1cc(CCCC(=O)NCc2cccc(OC)c2)c2ccccc21,38*,-16,5,-6,-37,-5,7
OCc1nc2ccccc2n1Cc1ccc(Cl)cc1,10,6,-4,20,14,.,.
COc1cc(-c2cnc3c(NC=O)cc(-c4ccc(N5CCN(C)CC5)cc4)cn23)cc(OC)c1OC,-88,-25,-86,-72,-63,.,.
O=C(NCCCc1ccccc1)OC1CC2CC1[C@H]1CCCCN1[C@H]2Cc1ccccc1 (stereo partly specified),-3,-1,.,.,.,.,.
CCC(C)CNC(=O)CSc1nnc(-c2cccnc2)n1C1CCCCC1 (stereo unspecified),-6,-6,.,.,.,.,.
NC1=C(Cl)C(=O)c2ccccc2C1=O,-19,-49,-8,28,-7,.,.
S=C(NCC1CCCO1)N1CCN(c2cccc(Cl)c2)CC1 (stereo unspecified),23,2,22,-9,10,.,.
CCOC(=O)c1ccc(NC(=O)C2CCCN(S(=O)(=O)c3ccc(F)cc3)C2)cc1 (stereo unspecified),64*,24,23,17,14,-2,17
N#CCc1ccc(NC(=O)c2ccc(CN3CCc4ccccc4C3)cc2)cc1,56*,5,7,21,9,0,56*
COC(=O)c1ccc(C(=O)NC2CCCc3c2cnn3-c2ccccc2F)nc1 (stereo unspecified),9,-4,6,31,1,.,.
CN(CCc1ccccc1)C(=O)c1ccc(NC(=O)Cc2ccc(NC(=O)C3CCCN(C(=O)CCc4ccccc4)C3)cc2)cc1 (stereo unspecified),73*,21,32,54,20,3,72*
C[C@@H]1CCN(C2CC2)S(=O)(=O)c2c(cccc2N2CCC[C@@H]2CO)O1,9,14,.,.,.,.,.
SMILES,COUP-TFII inh,NCOA2 inhibitor,SRC3 inh,NR5A2 inv ag,NCOA1 inh,Gal4-VP16 ctr,COUP-TFII conf
CC(C)(C)c1ccc(C(=O)Nc2ccc(Oc3cccnc3)nc2)cc1,64*,17,13,21,23,-8,61*
COc1ccc(-c2cc(C)no2)cc1S(=O)(=O)N1CCN(c2cccc(C)c2)C(C)C1 (stereo unspecified),52*,18,5,13,0,11,54*
CCCCCn1c(=O)[nH]c2cc(C(=O)NC3CCN(Cc4ccccc4)CC3)ccc2c1=O,16,4,8,13,8,.,.
Cc1ccc(-c2csc3ncnc(NCCN4CCOCC4)c23)cc1,38*,28,30,-3,24,9,24
Cc1ccc(C(=O)O/N=C(\N)c2ccccn2)c(C)c1,78*,77*,70*,72,57,65*,84*
CC1C(=O)N(Cc2cccc(F)c2)c2ccccc2N1C(=O)c1ccccc1 (stereo unspecified),-16,-8,-1,-9,-11,.,.
O=C(CSc1cc(Cl)ccc1Cl)N/N=C/c1ccc[nH]1,56*,.,.,.,.,8,38*
COc1ccccc1NC(=O)c1c(Nc2ccccc2C)sc(C(=O)Nc2cccc(Cl)c2)c1N,38*,5,27,26,17,4,61*
CC(=O)c1cn(CCOc2cc(C)ccc2C)c2ccccc12,55*,23,17,38,43,18*,63*
Cc1ccc2[nH]c3c(N4CCc5ccccc5C4)ncnc3c2c1,60*,-8,-6,-23,-12,-39,50*
Cc1cc2cc(CN(Cc3ccco3)S(=O)(=O)c3c(C)ccc4nsnc34)c(=O)[nH]c2cc1C,-11,5,27,10,3,.,.
O=Nc1ccc(O)c2ncccc12,54*,20,-92,11,-214,5,41*
Cc1nc2c(-c3ccc(Cl)cc3)cnn2c(N)c1-c1ccc(F)cc1,52*,42,50,29,49,1,68*
CN(C)c1ccc(-c2ccnc3c2CC(C)(C(=O)NCc2ccco2)O3)cc1 (stereo unspecified),49*,14,-8,27,3,-10,12
Cc1ccc(-n2c(C)cc(C(=O)NS(=O)(=O)c3ccc(C)cc3)c2C)cc1,8,-1,18,-16,5,.,.
O=C(OCC#CCSc1nnc(-c2cccc3ccccc23)o1)c1ccc(OC(F)F)cc1,-17,.,.,.,.,.,.
CC(C)[C@H](NC(=O)OCc1ccccc1)C(=O)N[C@@H](Cc1ccccc1)C1(O)CN(C)C(C(=O)NCc2ccccn2)CO1 (stereo partly specified),-12,.,.,.,.,.,.
CCCCCCC(=O)N(O)C1CC(=O)N(c2ccc(Br)cc2)C1=O (stereo unspecified),40*,22,3,5,16,3,52*
